# Assay results: PubChem BioAssay (NCI)
# Compounds without any hit were thinned out: in the full panel of roughly 79,000, 15% have a hit. Values without a mark were called inactive. Activity calls are given as the source filed them. No stated cut-off is given here; in the data, active means growth inhibition above about 70%; inactive means the rest.
# Experiments:
# [1] = NCI Yeast Anticancer Drug Screen. Data for the rad52 strain (AID 147);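 further: 0% = growth of vehicle-treated control cultures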; details: S. cerevisiae rad52 mutant growth inhibition, active compounds read high
# Summary of the method: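 Inhibition of yeast growth, referenced to vehicle controls, was the measured output for a strain with defective DNA damage repair.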
# [2] = NCI Yeast Anticancer Drug Screen. Data for the wt1 strain (AID 149);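 further: 0% = growth of vehicle-treated wt1 cultures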; details: S. cerevisiae wt1 strain (SPY 50644) growth inhibition, active compounds read high
# Summary of the method: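 wt1 yeast, compound-treated; % growth inhibition vs vehicle control.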
# [3] = NCI Yeast Anticancer Drug Screen. Data for the rad50EPP+ strain (AID 151);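 further: 0% = growth of vehicle-treated control cultures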; details: S. cerevisiae rad50 mutant strain, active compounds read high
# Summary of the method: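 Genetically defined yeast (rad50EPP+, DNA damage repair alteration) is grown with compound, and inhibition of growth is expressed relative to vehicle-treated controls.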
# [4] = NCI Yeast Anticancer Drug Screen. Data for the mgt1 strain (AID 153); details: S. cerevisiae mgt1 mutant growth inhibition, active compounds read high
# Summary of the method: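 In the mgt1 strain, test compounds were added and growth inhibition was determined relative to vehicle-treated controls.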
# [5] = NCI Yeast Anticancer Drug Screen. Data for the rad50 strain (AID 155);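 further: 0% = growth of vehicle-only cultures of the same strain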; details: S. cerevisiae rad50 strain growth inhibition, active compounds read high
# Summary of the method: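 Genetically altered yeast (DNA repair pathway); compound treatment; growth inhibition vs vehicle ctrl.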
# [6] = NCI Yeast Anticancer Drug Screen. Data for the mec2-1 strain (AID 157); details: S. cerevisiae mec2-1 strain, active compounds read high
# Summary of the method: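 Each compound was tested on mec2-1 yeast, a strain altered in DNA damage repair or cell cycle control. Growth inhibition is reported relative to vehicle.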
# [7] = NCI Yeast Anticancer Drug Screen. Data for the sgs1 mgt1 strain (AID 161);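 further: 0% = growth of cultures given vehicle only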; details: S. cerevisiae sgs1 mgt1 strain, active compounds read high
# Summary of the method: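 Mutant yeast exposed to compound; growth scored against vehicle-only wells.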
# [8] = NCI Yeast Anticancer Drug Screen. Data for the CLN2oe strain (AID 163);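 further: 0% = growth of vehicle-only control cultures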; details: S. cerevisiae CLN2oe strain, active compounds read high
# Summary of the method: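 First, the altered yeast strain was treated with each compound; second, its growth was measured; finally, inhibition was derived by comparison with vehicle controls.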
# [9] = NCI Yeast Anticancer Drug Screen. Data for the cln2 rad14 strain (AID 165);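 further: 0% = growth equal to vehicle treated cultures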; details: S. cerevisiae cln2 rad14 strain, active compounds read high
# Summary of the method: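 Test compounds were added to cln2 rad14 yeast cultures; inhibition of growth was then determined by comparison with vehicle treatment.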
# [10] = NCI Yeast Anticancer Drug Screen. Data for the bub3 strain (AID 167); details: S. cerevisiae bub3 mutant strain, active compounds read high
# Summary of the method: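 Yeast carrying a defined mutation is treated with each compound, and growth is compared with that of vehicle-exposed cells to give inhibition.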
# [11] = NCI Yeast Anticancer Drug Screen. Data for the wt2 strain (AID 169);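 further: 0% = growth of vehicle-treated yeast cultures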; details: S. cerevisiae wt2 strain growth inhibition, active compounds read high
# Summary of the method: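 The panel's yeast strains carry defined changes in DNA repair or cell cycle genes. Each strain is grown with compound, and growth loss is scored relative to vehicle.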
# [12] = NCI Yeast Anticancer Drug Screen. Data for the mlh1 strain (AID 171);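 further: 0% = growth of vehicle-treated control cultures of the same strain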; details: S. cerevisiae mlh1 strain growth inhibition, active compounds read high
# Summary of the method: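 Inhibition values reflect reduced yeast growth in the presence of compound, referenced to vehicle controls, using a strain chosen for its alteration in DNA repair or cell cycle control.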
# [13] = NCI Yeast Anticancer Drug Screen. Data for the sgs1 strain (AID 173);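 further: 0% = growth of vehicle-only control cultures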; details: S. cerevisiae sgs1 mutant, active compounds read high
# Summary of the method: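 Vehicle-treated cultures served as reference for growth inhibition of a yeast strain altered in DNA damage repair or cell cycle control after compound exposure.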
# [14] = NCI Yeast Anticancer Drug Screen. Data for the mlh1 rad18 strain (AID 175); details: S. cerevisiae mlh1 rad18 strain growth inhibition, active compounds read high
# Summary of the method: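 Inhibition values reflect reduced growth of mutant yeast versus vehicle-treated controls following compound exposure; the mutations affect DNA damage repair.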
# [15] = NCI Yeast Anticancer Drug Screen. Data for the rad18 strain (AID 177); details: S. cerevisiae rad18 mutant growth inhibition, active compounds read high
# Summary of the method: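 Steps: expose repair-mutant yeast to compound; measure growth; express as inhibition relative to vehicle control.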
# [16] = at 5.0 µM (retest, dose inferred, filed as 0.5)
# [17] = at 50.0 µM (retest, dose inferred, filed as 5.0)
smiles,measurement,setting,value
Cn1ccnc1Oc1ccc(Cl)cc1,growth inhibition,[1]; at 1.2 µM,-7%
same,growth inhibition,[1]; at 3.7 µM,-11%
same,growth inhibition,[1]; at 11.0 µM,7%
same,growth inhibition,[1]; at 33.0 µM,61%
same,growth inhibition,[1]; at 100.0 µM,97% (active)
same,growth inhibition,[2]; at 1.2 µM,1%
same,growth inhibition,[2]; at 3.7 µM,5%
same,growth inhibition,[2]; at 11.0 µM,22%
same,growth inhibition,[2]; at 33.0 µM,50%
same,growth inhibition,[2]; at 100.0 µM,97% (active)
same,growth inhibition,[3]; at 1.2 µM,-5%
same,growth inhibition,[3]; at 3.7 µM,-22%
same,growth inhibition,[3]; at 11.0 µM,0%
same,growth inhibition,[3]; at 33.0 µM,30%
same,growth inhibition,[3]; at 100.0 µM,37%
same,growth inhibition,[4]; at 1.2 µM,-4%
same,growth inhibition,[4]; at 3.7 µM,-5%
same,growth inhibition,[4]; at 11.0 µM,0%
same,growth inhibition,[4]; at 33.0 µM,15%
same,growth inhibition,[4]; at 100.0 µM,98% (active)
same,growth inhibition,[5]; at 1.2 µM,-9%
same,growth inhibition,[5]; at 3.7 µM,-9%
same,growth inhibition,[5]; [16],-121%
same,growth inhibition,[5]; at 11.0 µM,3%
same,growth inhibition,[5]; at 33.0 µM,76% (active)
same,growth inhibition,[5]; [17],83% (active)
same,growth inhibition,[5]; at 50.0 µM,81.2% (active)
same,growth inhibition,[5]; at 100.0 µM,97% (active)
same,growth inhibition,[6]; at 1.2 µM,-2%
same,growth inhibition,[6]; at 3.7 µM,0%
same,growth inhibition,[6]; [16],-46%
same,growth inhibition,[6]; at 11.0 µM,4%
same,growth inhibition,[6]; at 33.0 µM,17%
same,growth inhibition,[6]; [17],26%
same,growth inhibition,[6]; at 50.0 µM,58.3%
same,growth inhibition,[6]; at 100.0 µM,97% (active)
same,growth inhibition,[7]; [16],-61%
same,growth inhibition,[7]; [17],37%
same,growth inhibition,[7]; at 50.0 µM,32.1%
same,growth inhibition,[8]; at 1.2 µM,-8%
same,growth inhibition,[8]; at 3.7 µM,-3%
same,growth inhibition,[8]; at 11.0 µM,-2%
same,growth inhibition,[8]; at 33.0 µM,16%
same,growth inhibition,[8]; at 100.0 µM,93% (active)
same,growth inhibition,[9]; [16],-52%
same,growth inhibition,[9]; [17],-6%
same,growth inhibition,[9]; at 50.0 µM,-55.4%
same,growth inhibition,[10]; at 1.2 µM,-6%
same,growth inhibition,[10]; at 3.7 µM,-3%
same,growth inhibition,[10]; [16],-65%
same,growth inhibition,[10]; at 11.0 µM,0%
same,growth inhibition,[10]; at 33.0 µM,25%
same,growth inhibition,[10]; [17],55%
same,growth inhibition,[10]; at 50.0 µM,38.1%
same,growth inhibition,[10]; at 100.0 µM,97% (active)
same,growth inhibition,[11]; at 1.2 µM,-7%
same,growth inhibition,[11]; at 3.7 µM,7%
same,growth inhibition,[11]; at 11.0 µM,30%
same,growth inhibition,[11]; at 33.0 µM,78% (active)
same,growth inhibition,[11]; at 100.0 µM,99% (active)
same,growth inhibition,[12]; at 1.2 µM,-11%
same,growth inhibition,[12]; at 3.7 µM,-4%
same,growth inhibition,[12]; at 11.0 µM,0%
same,growth inhibition,[12]; at 33.0 µM,45%
same,growth inhibition,[12]; at 100.0 µM,98% (active)
same,growth inhibition,[13]; at 1.2 µM,-15%
same,growth inhibition,[13]; at 3.7 µM,-5%
same,growth inhibition,[13]; at 11.0 µM,15%
same,growth inhibition,[13]; at 33.0 µM,83% (active)
same,growth inhibition,[13]; at 100.0 µM,98% (active)
same,growth inhibition,[14]; [16],-131%
same,growth inhibition,[14]; [17],74% (active)
same,growth inhibition,[14]; at 50.0 µM,89.2% (active)
same,growth inhibition,[15]; at 1.2 µM,-7%
same,growth inhibition,[15]; at 3.7 µM,-1%
same,growth inhibition,[15]; at 11.0 µM,6%
same,growth inhibition,[15]; at 33.0 µM,55%
same,growth inhibition,[15]; at 100.0 µM,97% (active)
Cc1ccc(-n2cc(-c3ccc(Cl)cc3)c(C#N)c2N)cc1,growth inhibition,[1]; at 1.2 µM,0%
same,growth inhibition,[1]; at 3.7 µM,1%
same,growth inhibition,[1]; at 11.0 µM,6%
same,growth inhibition,[1]; at 33.0 µM,17%
same,growth inhibition,[1]; at 100.0 µM,23%
same,growth inhibition,[2]; at 1.2 µM,-4%
same,growth inhibition,[2]; at 3.7 µM,-2%
same,growth inhibition,[2]; at 11.0 µM,1%
same,growth inhibition,[2]; at 33.0 µM,-2%
same,growth inhibition,[2]; at 100.0 µM,-3%
same,growth inhibition,[3]; at 1.2 µM,-1%
same,growth inhibition,[3]; at 3.7 µM,3%
same,growth inhibition,[3]; at 11.0 µM,23%
same,growth inhibition,[3]; at 33.0 µM,56%
same,growth inhibition,[3]; at 100.0 µM,56%
same,growth inhibition,[4]; at 1.2 µM,1%
same,growth inhibition,[4]; at 3.7 µM,-4%
same,growth inhibition,[4]; at 11.0 µM,2%
same,growth inhibition,[4]; at 33.0 µM,-41%
same,growth inhibition,[4]; at 100.0 µM,-3%
same,growth inhibition,[5]; at 1.2 µM,-3%
same,growth inhibition,[5]; at 3.7 µM,-3%
same,growth inhibition,[5]; [16],13%
same,growth inhibition,[5]; at 11.0 µM,-31%
same,growth inhibition,[5]; at 33.0 µM,4%
same,growth inhibition,[5]; [17],69%
same,growth inhibition,[5]; at 50.0 µM,63.3%
same,growth inhibition,[5]; at 100.0 µM,13%
same,growth inhibition,[6]; at 1.2 µM,0%
same,growth inhibition,[6]; at 3.7 µM,-8%
same,growth inhibition,[6]; [16],-3%
same,growth inhibition,[6]; at 11.0 µM,-4%
same,growth inhibition,[6]; at 33.0 µM,-4%
same,growth inhibition,[6]; [17],43%
same,growth inhibition,[6]; at 50.0 µM,47.3%
same,growth inhibition,[6]; at 100.0 µM,1%
same,growth inhibition,[7]; [16],-3%
same,growth inhibition,[7]; [17],52%
same,growth inhibition,[7]; at 50.0 µM,67.6%
same,growth inhibition,[8]; at 1.2 µM,-6%
same,growth inhibition,[8]; at 3.7 µM,-13%
same,growth inhibition,[8]; at 11.0 µM,-12%
same,growth inhibition,[8]; at 33.0 µM,-7%
same,growth inhibition,[8]; at 100.0 µM,-4%
same,growth inhibition,[9]; [16],-9%
same,growth inhibition,[9]; [17],7%
same,growth inhibition,[9]; at 50.0 µM,43.6%
same,growth inhibition,[10]; at 1.2 µM,-6%
same,growth inhibition,[10]; at 3.7 µM,-5%
same,growth inhibition,[10]; [16],-33%
same,growth inhibition,[10]; at 11.0 µM,3%
same,growth inhibition,[10]; at 33.0 µM,-2%
same,growth inhibition,[10]; [17],64%
same,growth inhibition,[10]; at 50.0 µM,61.6%
same,growth inhibition,[10]; at 100.0 µM,8%
same,growth inhibition,[11]; at 1.2 µM,-1%
same,growth inhibition,[11]; at 3.7 µM,-1%
same,growth inhibition,[11]; at 11.0 µM,1%
same,growth inhibition,[11]; at 33.0 µM,3%
same,growth inhibition,[11]; at 100.0 µM,4%
same,growth inhibition,[12]; at 1.2 µM,-6%
same,growth inhibition,[12]; at 3.7 µM,-5%
same,growth inhibition,[12]; at 11.0 µM,-1%
same,growth inhibition,[12]; at 33.0 µM,-2%
same,growth inhibition,[12]; at 100.0 µM,-4%
same,growth inhibition,[13]; at 1.2 µM,-2%
same,growth inhibition,[13]; at 3.7 µM,0%
same,growth inhibition,[13]; at 11.0 µM,2%
same,growth inhibition,[13]; at 33.0 µM,10%
same,growth inhibition,[13]; at 100.0 µM,16%
same,growth inhibition,[14]; [16],-15%
same,growth inhibition,[14]; [17],55%
same,growth inhibition,[14]; at 50.0 µM,78.3% (active)
same,growth inhibition,[15]; at 1.2 µM,-5%
same,growth inhibition,[15]; at 3.7 µM,1%
same,growth inhibition,[15]; at 11.0 µM,4%
same,growth inhibition,[15]; at 33.0 µM,6%
same,growth inhibition,[15]; at 100.0 µM,41%
